Values joined by “and” are separate entries in the source; they are usually repeats but may differ in a detail not shown here. Identical values can stand only once. Screen size: about 6,400 compounds; about 610 (9.5%) were called active. No stated cut-off is given here; in the data, active means activity change below about -70%; inconclusive means no clear call, values can overlap the other calls; inactive means above that. The full list was thinned out, with actives kept by preference. Some structures have more than one record in an assay (separate samples or runs), and their calls can disagree.

The experiment in a line: Toxoplasma gondii ME49Luc growth in HeLa cells, luciferase, no IFN-y, primary screen (AID 1259421). As to conditions: T. gondii ME49Luc in HeLa, 72 h, stronger effect = lower value, concentration not given here.
For the molecule `CCOc1ccccc1N=Nc1c(C)[nH]n(-c2nc(-c3ccccc3)cs2)c1=O`, the activity change, negative = inhibition was -0.237% (inactive). Next, `COc1cc2nc(N3CCCN(C)CC3)nc(NC3CCN(Cc4ccccc4)CC3)c2cc1OC`: -91.5% (active); `CC1CNc2c(cccc2S(=O)(=O)N[C@@H](CCCN=C(N)N)C(=O)N2CC[C@@H](C)C[C@@H]2C(=O)O)C1` (stereo not given in full): 9.02% (inactive); `CCN(CC)C(=O)c1cccc(C)c1`: 17.6% (inactive) and -3.28% (inactive). In the case of `S=c1nc[nH]c2[nH]ncc12`, the activity change, negative = inhibition was -6.21% (inactive). `C[C@]12CCC3c4ccc(OS(=O)(=O)O)cc4CCC3C1CC[C@H]2O` (stereo not given in full): the activity change, negative = inhibition is -7.66% (inactive). Next, `CC(=O)c1ccc2c(c1)[C@@H]1C=CC[C@@H]1[C@H](c1cc3c(cc1Br)OCO3)N2`: -79.7% (active); `Cc1[nH]c(/C=C2/C(=O)Nc3ccc(F)cc32)c(C)c1C(=O)NC[C@H](O)CN1CCOCC1`: -69.2% (inactive). In the case of `O=C(O)c1ccc(N2C(=O)/C(=C/c3ccc(-c4ccc([N+](=O)[O-])cc4)o3)C=C2c2ccccc2)cc1` it was 14.9% (inactive); in that of `COc1cccc2c1C(=O)c1c(O)c3c(c(O)c1C2=O)CC(O)(C(=O)CO)CC3OC1CC(N)C(O)C(C)O1` (stereo not given), -89.5% (active); in that of `Cn1cc(C(=O)OCC2CCN(CCNS(C)(=O)=O)CC2)c2ccccc21`, 1.88% (inactive) and 6.2% (inactive). With `Nc1nonc1C(=Nc1ccc(F)c(Cl)c1)NO`, the activity change, negative = inhibition was 17% (inactive). In the case of `COc1cccc(Nc2ncnn3ccc(CN4CC[C@@H](N)[C@H](O)C4)c23)c1` it was -86.2% (active). Consider `O=C(O)c1cc(Oc2ccc([N+](=O)[O-])cc2)cc(Oc2ccc([N+](=O)[O-])cc2)c1`, for which the activity change, negative = inhibition is 4.54% (inactive) and 5.04% (inactive). Next, `CS(=O)c1ccc(-c2nc(-c3ccc(F)cc3)c(-c3ccncc3)[nH]2)cc1` (stereo not given): -85.1% (active) and -89.6% (active). As to `CC1CC2C3CCC4=CC(=O)C=CC4(C)C3(F)C(O)CC2(C)C1(O)C(=O)CO` (stereo not given), the activity change, negative = inhibition was -10.3% (inactive).

On to `COc1cc2ncnc(Nc3ccc(Cl)cc3F)c2cc1OC`, for which the activity change, negative = inhibition is -68.4% (inactive) and -67% (inactive). For `Cc1cnc(NC(=O)C2C(=O)c3ccccc3S(=O)(=O)N2C)s1` (stereo not given), the activity change, negative = inhibition is 17.6% (inactive) and 14.2% (inactive). In the case of `C#CCC(Cc1cnc2nc(N)nc(N)c2n1)c1ccc(C(=O)N[C@@H](CCC(=O)O)C(=O)O)cc1` (stereo not given in full) it was -66.9% (inactive). Next, `CCC(=O)c1ccc(OCC(O)CN2CCN(c3ccccc3)CC2)cc1` (stereo not given): 9.53% (inactive); `Nc1nc(Cl)nc2c1ncn2[C@@H]1O[C@H](CO)[C@@H](O)[C@@H]1F`: -81.3% (active); `C=CC(=O)Nc1cccc(Sc2nc(Nc3ccc(N4CCN(C)CC4)cc3)ncc2Cl)c1`: -58.5% (inactive).

Consider `O=c1[nH]c(=O)n([C@H]2C[C@H](O)[C@@H](CO)O2)cc1Br`, for which the activity change, negative = inhibition is 12.7% (inactive). Consider `COc1ccc2c(OCc3nnc4ccc(-c5ccccc5)nn34)ccnc2c1`, for which the activity change, negative = inhibition is 4.78% (inactive).

As to `C[C@@H]1CC2C3CCC4=CC(=O)C=C[C@]4(C)[C@@]3(F)[C@@H](O)C[C@]2(C)[C@@]1(O)C(=O)CO` (stereo not given in full), the activity change, negative = inhibition is -4.17% (inactive). Next, `CC(C)(C(=O)NCC(F)(F)C(F)(F)F)C(=O)N[C@@H]1C(=O)Nc2ccccc2-c2ccccc21`: -88.1% (active); `COc1c(CC(=O)c2cc3c(cc2O)OC(C)(C)C(O)C3)ccc2c1C=CC(C)(C)O2` (stereo not given): 16.9% (inactive).

In the case of `COc1ccc(-c2cnc3c(-c4cccc5ncccc45)cnn3c2)cc1`, the activity change, negative = inhibition was 2.75% (inactive). In the case of `CN1CC[C@@H](NC(=O)Nc2ccc(C#N)cc2)C[C@@H]1c1nc2ccccc2[nH]1`, the activity change, negative = inhibition is 7.93% (inactive). Next, `CC(=O)O[C@@H]1C[C@H]2C(C)(C)C(=O)C=C[C@]2(C)[C@H]2CC[C@@]3(C)[C@H](c4ccoc4)OC(=O)[C@H]4O[C@]43[C@@]21C`: 26.1% (inactive).

On to `CCN(CC)CCN(Cc1ccc(-c2ccc(C(F)(F)F)cc2)cc1)C(=O)Cn1c(SCc2ccc(F)cc2)nc(=O)c2c1CCC2`, for which the activity change, negative = inhibition was -77.9% (active).

Turning to `CS(=O)(=O)Nc1ccc2oc3c(OC(F)F)ccc(C(=O)Nc4c(Cl)cncc4Cl)c3c2c1`, the activity change, negative = inhibition is 27.8% (inactive). For the molecule `CNCCn1c(=O)c2cc(OC)c(OC)cc2c2cnc3cc4c(cc3c21)OCO4`, the activity change, negative = inhibition was -94.2% (active). Next, `O=C(O)CCC(=O)O`: -23.1% (inactive); `Cc1cccc(Oc2cnc(=O)[nH]c2)c1`: 9.21% (inactive). For `CN(C)c1ccc(O)c2c1C[C@H]1C[C@H]3[C@H](N(C)C)C(=O)C(C(N)=O)C(=O)[C@@]3(O)C(=O)C1C2=O` (stereo not given in full), the activity change, negative = inhibition was -2.37% (inactive) and -2.12% (inactive). For the molecule `O=C(N[C@H]1CCN(C(=O)c2cc(C(F)(F)F)cc(C(F)(F)F)c2)[C@H](Cc2ccc(Cl)cc2)C1)c1ccnc2ccccc12`, the activity change, negative = inhibition is 25.3% (inactive). Consider `O=c1cc(-c2ccccc2)oc2cc(O)ccc12`, for which the activity change, negative = inhibition was 60.2% (inactive).

Take `CCC1(C)OC(=O)N(C)C1=O` (stereo not given): the activity change, negative = inhibition was -5.39% (inactive).

Take `COc1cc(SC)ccc1-c1nc2ccncc2[nH]1`: the activity change, negative = inhibition was -3.26% (inactive).

As to `C[C@]12OC(C[C@]1(O)CO)n1c3ccccc3c3c4c(c5c6ccccc6n2c5c31)CNC4=O`, the activity change, negative = inhibition was -87.7% (active). `COC(=O)Cc1cccn1C`: the activity change, negative = inhibition is 10.9% (inactive).

In the case of `CC(CSC(=O)c1ccccc1)C(=O)N1C[C@@H](Sc2ccccc2)C[C@H]1C(=O)O` (stereo not given in full), the activity change, negative = inhibition is 5.4% (inactive).

Consider `Cc1ccn(-c2cc(Cl)ccc2[C@@H](Oc2cc(-c3ccc(C[C@H](N)C(=O)O)cc3)nc(N)n2)C(F)(F)F)n1`, for which the activity change, negative = inhibition is 16.1% (inactive). For the molecule `COc1ccc(NS(=O)(=O)c2ccc(I)cc2)cc1N1CCN(C)CC1`, the activity change, negative = inhibition is 0.621% (inactive) and -5.09% (inactive). With `CCS(=O)(=O)N(C)[C@H]1c2cc(C#N)ccc2OC(C)(C)[C@@H]1O` (racemic), the activity change, negative = inhibition was 9.6% (inactive).

Regarding `COc1c(O)cccc1O`, the activity change, negative = inhibition was 9.75% (inactive). Next, `CN(C)C1C(=O)C(C(N)=O)C(=O)C2(O)C(=O)C3C(=O)c4c(O)ccc(Cl)c4C(O)C3CC12` (stereo not given): 321% (inactive); `COc1cc(Br)c(S(=O)(=O)Nc2ccc(Cl)c(O[C@@H]3CCN(C)C3)c2)cc1OC`: 5.97% (inactive). Next, `C[C@@H]1O[C@@H](O[C@H]2[C@H](Oc3cc(O)c4c(=O)cc(-c5ccc(O)cc5)oc4c3)O[C@H](CO)[C@@H](O)[C@@H]2O)[C@H](O)[C@H](O)[C@H]1O`: 5.34% (inactive).

For the molecule `CS(=O)(=O)c1cccc(CNc2nc(Nc3ccc4c(c3)CCC(=O)N4)ncc2C(F)(F)F)c1`, the activity change, negative = inhibition is -29.4% (inactive).

`CCOC(=O)CCNc1cc(N2CCc3ccccc3CC2)nc(-c2ccccn2)n1`: the activity change, negative = inhibition is -57.4% (inactive). `CCC[C@@H]1C[C@@H](C(=O)N[C@@H]([C@H]2O[C@H](SC)[C@H](O)[C@@H](O)[C@@H]2O)[C@@H](C)O)N(C)C1`: the activity change, negative = inhibition is 0.0317% (inactive). With `CC1(C)CCC(c2ccc(Cl)cc2)=C(CN2CCN(c3ccc(C(=O)NS(=O)(=O)c4ccc(N[C@H](CCN5CCOCC5)CSc5ccccc5)c(S(=O)(=O)C(F)(F)F)c4)cc3)CC2)C1`, the activity change, negative = inhibition is -89% (active). In the case of `COc1cccc(NC(=O)/C=C/c2ccc(Cl)cc2)c1` it was 290% (inactive) and 329% (inactive); in that of `c1cc2c(cc1C1CCCCC1)c1c3n2CCNC3CCC1` (stereo not given), 23.6% (inactive) and 27.3% (inactive); in that of `Cc1cccc(C)c1NC(=O)c1cc(S(N)(=O)=O)c(Cl)cc1O`, 15.4% (inactive).

Turning to `CCCCCCNC(=O)n1cc(F)c(=O)[nH]c1=O`, the activity change, negative = inhibition was -97.3% (active). Next, `CCOC(=O)c1c(C)[nH]c2ccc3c(c12)CN1CCc2cc(OC)ccc2C1O3` (stereo not given): 5.91% (inactive); `CC(C)=CCC/C(C)=C/COc1ccc2ccc(=O)oc2c1`: 17.8% (inactive); `O=C(Cc1ccccc1)NO`: -1.4% (inactive). In the case of `N#C/C(=C/c1ccc(O)c(O)c1)C(=O)Nc1ccccc1` it was 11.3% (inactive). For `COc1cc2ncnc(Nc3cccc(O)c3)c2cc1OC`, the activity change, negative = inhibition is 10.5% (inactive). In the case of `CC(=O)N1CCN(c2ccc(OCC3CO[C@](Cn4ccnc4)(c4ccc(Cl)cc4Cl)O3)cc2)CC1` (stereo not given in full), the activity change, negative = inhibition is -58.1% (inactive). In the case of `C[C@@H]1CN(Cc2ncccn2)C[C@H]1c1nc2c(cnn2C2CCOCC2)c(=O)[nH]1`, the activity change, negative = inhibition was 4.49% (inactive). As for `CC(=O)c1cc([N+](=O)[O-])c(Sc2ccc(F)cc2F)s1`, the activity change, negative = inhibition is -85.3% (active). Turning to `CCC(=O)OCC(=O)[C@@]1(OC(=O)CC)[C@@H](C)C[C@H]2[C@@H]3CCC4=CC(=O)C=C[C@]4(C)[C@@]3(Cl)[C@@H](O)C[C@@]21C`, the activity change, negative = inhibition is -74.6% (active) and -1.83% (inactive).

For the molecule `c1ccc(Oc2nc(NC3CCCCC3)c3[nH]cnc3n2)cc1`, the activity change, negative = inhibition is -6.74% (inactive). With `OCc1cc2ncnc(Nc3ccc(O)c(Br)c3)c2cc1CO`, the activity change, negative = inhibition is -79.3% (active). In the case of `NC(=O)C1CCCN1C(=O)C(Cc1cnc[nH]1)NC(=O)C1CCC(=O)N1` (stereo not given), the activity change, negative = inhibition is 2.14% (inactive). In the case of `O=C(Nc1ccncc1)c1cc([N+](=O)[O-])ccc1Cl` it was -81.1% (active) and -86.9% (active); in that of `C[C@]12C=CC(=O)C=C1CCC1C3C[C@@H](O)[C@](O)(C(=O)CO)[C@@]3(C)C[C@H](O)[C@@]12F` (stereo not given in full), -10.6% (inactive); in that of `CCOC(=O)C(CCc1ccccc1)NC1CCc2ccccc2N(CC(=O)O)C1=O` (stereo not given), 3.98% (inactive). Next, `COC(=O)c1csc(C(=O)c2c[nH]c3ccccc23)n1`: 5.76% (inactive). Next, `CCN(CC)CCn1c(=O)c(Cc2ccc(OC)cc2)nc2ccccc21`: -5.78% (inactive).

For the origin of these results see PubChem BioAssay AID1259421 (Broad Institute, 2018).
